# Source: PubChem BioAssay (several laboratories)
# Sampled rows, rich in hits. Any-hit rate of the full collection: about 27%.
# CYP2C19 inh – human CYP2C19 inhibition | P33261 | CYP2C19 Supersomes, luciferin-H EGE luminescence, 30 min | inhibition, % at 5 µM | 96,000 tested, 21% active | AID 778;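 active = CYP2C19 inhibition above a set limit at 5 µM in the primary screen, cut at about 50% in these data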;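 note: plate controls were negative control wells for no effect and 2.5 mM tranylcypromine positive control for full effect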
# CYP2C9 act – CYP2C9 (human) activation. P11712. recombinant CYP2C9, luciferin-H conversion, luminescence; stronger effect = higher value; factor 1 = untreated enzyme, 0 = blocked. activation factor at 5 µM. 96,000 tested, 1.4% active. AID 1024;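 active = activation factor of 2 or more for CYP2C9 at a 5 µM dose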;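 note: 0 = sulfaphenazole-blocked wells and 1 = vehicle-only wells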
# Cav32 inh – inhibitors of human Cav3.2 T-type calcium channel; O95180; Cav3.2-expressing cells, Fluo-4 calcium fluorescence FDSS; stronger effect = lower value; B-score at 10 µM; 100,000 tested, 4% active;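 active = single-dose well whose peak fluorescence ratio is a statistical outlier from its plate by either plate-standardised score or position-corrected B-score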
# Target sequence (O95180 whole entry, looked up): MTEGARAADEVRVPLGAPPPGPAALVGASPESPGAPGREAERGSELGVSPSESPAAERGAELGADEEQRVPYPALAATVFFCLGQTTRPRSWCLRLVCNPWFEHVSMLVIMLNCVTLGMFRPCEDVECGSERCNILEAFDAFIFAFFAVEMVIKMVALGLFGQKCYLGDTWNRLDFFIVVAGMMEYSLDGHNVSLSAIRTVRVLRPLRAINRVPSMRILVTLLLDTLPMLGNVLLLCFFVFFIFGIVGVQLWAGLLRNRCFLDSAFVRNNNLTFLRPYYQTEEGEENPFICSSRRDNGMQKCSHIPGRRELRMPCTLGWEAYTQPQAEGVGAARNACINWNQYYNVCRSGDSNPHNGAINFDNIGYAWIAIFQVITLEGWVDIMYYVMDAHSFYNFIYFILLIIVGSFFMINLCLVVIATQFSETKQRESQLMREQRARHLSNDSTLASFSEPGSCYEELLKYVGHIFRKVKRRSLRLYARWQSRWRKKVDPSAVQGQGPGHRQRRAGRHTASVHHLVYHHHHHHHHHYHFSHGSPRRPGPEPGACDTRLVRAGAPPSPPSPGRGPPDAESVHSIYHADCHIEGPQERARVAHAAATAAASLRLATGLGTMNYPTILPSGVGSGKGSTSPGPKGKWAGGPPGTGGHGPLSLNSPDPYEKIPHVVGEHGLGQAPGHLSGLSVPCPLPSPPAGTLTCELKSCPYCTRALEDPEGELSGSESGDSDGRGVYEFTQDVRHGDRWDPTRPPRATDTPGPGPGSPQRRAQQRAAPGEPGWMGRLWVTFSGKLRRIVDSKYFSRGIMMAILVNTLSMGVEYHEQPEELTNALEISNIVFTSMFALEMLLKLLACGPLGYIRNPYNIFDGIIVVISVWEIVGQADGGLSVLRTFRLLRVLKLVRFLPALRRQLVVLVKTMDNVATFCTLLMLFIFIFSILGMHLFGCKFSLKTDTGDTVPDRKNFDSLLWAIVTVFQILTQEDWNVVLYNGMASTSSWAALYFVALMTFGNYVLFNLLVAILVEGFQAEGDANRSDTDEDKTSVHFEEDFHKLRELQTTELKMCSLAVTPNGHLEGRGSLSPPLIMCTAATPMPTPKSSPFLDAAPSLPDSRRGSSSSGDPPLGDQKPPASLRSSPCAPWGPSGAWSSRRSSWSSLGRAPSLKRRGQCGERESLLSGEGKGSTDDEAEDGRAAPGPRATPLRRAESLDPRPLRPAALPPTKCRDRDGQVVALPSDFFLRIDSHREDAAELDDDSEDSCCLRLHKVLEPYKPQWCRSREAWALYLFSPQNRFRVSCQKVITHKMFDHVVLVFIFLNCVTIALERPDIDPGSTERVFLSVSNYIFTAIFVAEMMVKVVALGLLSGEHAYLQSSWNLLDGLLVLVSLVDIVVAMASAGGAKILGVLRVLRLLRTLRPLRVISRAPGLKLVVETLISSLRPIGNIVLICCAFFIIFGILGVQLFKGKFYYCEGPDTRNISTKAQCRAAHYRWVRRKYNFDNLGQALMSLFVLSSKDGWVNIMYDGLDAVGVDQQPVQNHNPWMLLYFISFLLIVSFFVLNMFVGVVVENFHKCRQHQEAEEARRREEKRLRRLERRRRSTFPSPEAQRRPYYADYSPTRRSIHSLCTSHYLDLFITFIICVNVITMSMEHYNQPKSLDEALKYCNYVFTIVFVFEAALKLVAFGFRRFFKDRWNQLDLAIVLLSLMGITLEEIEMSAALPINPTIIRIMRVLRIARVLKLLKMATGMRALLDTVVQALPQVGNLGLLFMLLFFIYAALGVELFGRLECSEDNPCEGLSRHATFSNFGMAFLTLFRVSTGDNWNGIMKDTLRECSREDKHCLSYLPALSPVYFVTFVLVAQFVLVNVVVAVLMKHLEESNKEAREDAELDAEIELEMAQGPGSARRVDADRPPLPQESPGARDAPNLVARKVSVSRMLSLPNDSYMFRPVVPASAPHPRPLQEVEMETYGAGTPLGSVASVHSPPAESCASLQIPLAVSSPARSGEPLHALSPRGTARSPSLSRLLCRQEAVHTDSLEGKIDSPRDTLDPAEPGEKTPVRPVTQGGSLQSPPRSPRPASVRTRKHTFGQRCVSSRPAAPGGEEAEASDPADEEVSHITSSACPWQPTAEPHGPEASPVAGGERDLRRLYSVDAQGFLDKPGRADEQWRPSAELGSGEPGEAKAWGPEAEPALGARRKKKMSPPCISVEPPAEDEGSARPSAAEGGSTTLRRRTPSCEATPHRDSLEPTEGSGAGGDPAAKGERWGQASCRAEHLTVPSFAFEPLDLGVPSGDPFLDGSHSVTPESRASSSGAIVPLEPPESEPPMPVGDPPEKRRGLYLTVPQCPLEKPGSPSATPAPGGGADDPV
# CYP2C19 activ – activators of human cytochrome P450 2C19 | recombinant CYP2C19, luciferin-H EGE luminescence; stronger effect = higher value; 0 = fully inhibited enzyme, 1 = untreated enzyme | 96,000 tested, under 10 active | activation factor at 5 µM | P33261;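 active = activation factor of at least 2 at 5 µM in the primary screen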;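 note: 0 = wells with 2.5 mM tranylcypromine and 1 = vehicle-only wells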
# CYP2C9 inhib – human CYP2C9 inhibition. CYP2C9 Supersomes, luciferin-H conversion, luminescence. inhibition, % at 5 µM. 96,000 tested, 20% active;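 active = blocking of liver enzyme CYP2C9 beyond about 50% at 5 µM, limit read from the data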
# * = called active by the depositor; x = no result shown.
SMILES,CYP2C19 inh,CYP2C9 act,Cav32 inh,CYP2C19 activ,CYP2C9 inhib
CCOC(=O)c1cccc(NC(=O)CSc2nnc(COc3ccccc3C)o2)c1,22.7,1,0.872,0.8,-0.1
N=c1oc2ccc3ccccc3c2cc1-c1nnc2n1CCCCC2,23.7,2.1*,0.559,0.8,-114.9
N#CC1=C(N2CCCCC2)c2cc3c(n2C1=O)CCCC3,45.1,0.5,-0.933,0.5,45.9
COc1cc(-c2c(C#N)c(N)nc(SCc3ccncc3)c2C#N)cc(OC)c1OC,100.0*,0,-0.00262,0,100.4*
O=C(O)CCc1nn2c3ccccc3nc2n(CCN2CCCCC2)c1=O,x,x,0.0942,x,x
O=C(c1cccc2ccccc12)N1CCN(CC2CC=CCC2)CC1 (stereo unspecified),9.0,2.6*,-0.236,0.9,-158.4
COc1ccc(C2=NOC3(CC(=O)N(c4ccc(C)cc4)C3=O)C2)c(OC)c1 (stereo unspecified),-6.2,1,-0.219,1.1,2.4
CCc1ccccc1S(=O)(=O)Cc1ccc(C(=O)NC(C)C)o1,x,x,0.514,x,x
CCC(C)(C(=O)NC1CCCCC1)N(C(=O)C1CCC(=O)N1)c1ccc(C)cc1 (stereo unspecified),-14.7,1.2,0.0522,1.1,-20.5
Cc1c(=O)n(OCc2ccccc2)c2ccccc2[n+]1[O-],68.6*,0.9,-0.0405,0.3,13.1
O=C(O)CCNS(=O)(=O)c1ccc(Oc2ccccc2Cl)cc1,1.8,0.8,0.371,1,16.7
S=c1[nH]nc(CSc2nc3ccccc3s2)o1,-11.8,1,1.07,1.1,-2.1
O=C(Nc1cccc(O)c1)c1cc(-c2ccco2)on1,16.0,2*,x,0.8,-104.0
NC1=NC[C@H](Cc2ccccc2)N1CCc1cccc(F)c1,x,x,-0.0478,x,x
CCCC1C2CN(C(C)C)CC=C2C(C#N)=C(N)C1(C#N)C#N (stereo unspecified),5.8,1.2,x,0.9,-18.3
O=C1CC(Sc2ncccn2)C(=O)N1c1ccccc1C(F)(F)F (stereo unspecified),58.7*,0.9,0.761,0.4,5.4
Cc1cc(C)nc(NS(=O)(=O)c2ccc(N3C(=O)C4CC=C(Cl)CC4C3=O)cc2)n1 (stereo unspecified),2.7,1,x,1,1.9
Cc1ccc(C)c(-n2c(Cc3cc(=O)[nH]c(=O)[nH]3)nnc2SC(C)C)c1,-2.0,1,0.531,1,1.9
Cc1oc(-c2ccccc2Cl)nc1CSCC(=O)O,-1.3,0.9,-0.15,1,7.3
COc1ccc(-c2cc(O)cc(O)c2)cc1,58.8*,0.4,-0.966,0.4,59.7*
O=C(Nn1c(Cc2cccs2)nc2ccccc2c1=O)c1cccs1,83.6*,0.2,0.174,0.2,79.6*
CCc1ccc(N2CC(C(=O)Nc3ccccc3F)CC2=O)cc1 (stereo unspecified),46.0,0.2,-0.0068,0.5,82.0*
CC(C)C(c1nnnn1Cc1ccc(F)cc1)N1CCN(Cc2ccc3c(c2)OCO3)CC1 (stereo unspecified),86.9*,0.3,-0.65,0.1,72.1*
CCN(CC)CCNC(=O)c1ccc(Cl)c(S(=O)(=O)N2CCCCCC2)c1,-3.1,0.3,0.76,1,72.5*
Cn1c(SCCOc2cccc(Cl)c2)nnc1-c1ccncc1,91.9*,0.8,-0.29,0.1,20.6
SMILES,CYP2C19 inh,CYP2C9 act,Cav32 inh,CYP2C19 activ,CYP2C9 inhib
Cc1ccc(CNC(=O)C2CC(c3cc(C(F)(F)F)cc(C(F)(F)F)c3)=NO2)o1 (stereo unspecified),x,x,-0.179,x,x
O=C(c1cc2sccc2n1Cc1ccc(F)cc1)N1CCCc2ccccc21,x,x,-3.79*,x,x
O=C(CN(C(=O)Cn1nnc(-c2cccs2)n1)c1ccc2c(c1)OCCO2)NCC1CCCO1 (stereo unspecified),33.3,0.1,-0.0117,0.7,87.6*
COc1ccc(CCNc2nc(N3CCCCC3)nc(N3CCCCC3)n2)cc1OC,81.9*,0.3,-6.69*,0.2,72.1*
CC1(C)CC(=O)CC(=Nc2ccc3[nH]c(=O)[nH]c3c2)C1,0.7,1,0.276,1,3.1
Cc1cc(C(=O)CN2C(=O)NC(c3ccccc3)(c3ccccc3)C2=O)c(C)n1Cc1ccccc1,28.9,0.3,-4.99*,0.7,69.7*
O=C(NCC1CCCO1)C(c1ccc(F)cc1)N(Cc1ccc(F)cc1)C(=O)Cn1nnc(-c2cccs2)n1 (stereo unspecified),x,x,-1.61,x,x
CSc1ccc(S(=O)(=O)Nc2ccc(F)cc2)cc1,100.1*,0.1,-5.1*,0,92.4*
CC(C)COC(=O)NCCOC(=O)Nc1cccc(Cl)c1,95.2*,0.2,-5.67*,0,80.3*
COc1ccc(NC(=O)C(C)N(c2ccc(C)cc2)S(C)(=O)=O)c(OC)c1 (stereo unspecified),90.0*,0.5,0.32,0.1,51.6*
Cc1nnsc1SCCNC(=O)c1ccc(F)cc1,80.5*,0.8,0.11,0.2,22.1
Cn1c(SCC(=O)N2CCN(S(=O)(=O)c3ccccc3)CC2)nc2ccccc21,29.9,1.5,0.657,0.7,-47.9
CCOC(=O)C1CCCN(C(=O)C2CC(=O)N(c3ccc(C)cc3)C2)C1 (stereo unspecified),12.6,1.1,0.502,0.9,-9.8
O=C(c1ccc2c(c1)OCO2)[C@@H]1[C@@H]2C(=O)N(C3CCCCC3)C(=O)[C@@H]2C2c3ccccc3C=CN21 (stereo partly specified),58.1*,0.2,-1.71,0.4,76.3*
COc1ccc(CNC(=O)COC(=O)c2cc(-c3cccs3)nc3ccccc23)cc1OC,2.8,0.3,-0.878,1,74.8*
CCOC(=O)CSc1nnc(CNC(=O)c2ccc(OC)c(OC)c2)n1C,-20.4,1.2,-0.168,1.2,-18.8
Cc1nn(-c2ccccc2)c(C)c1C(=O)OCC(=O)N1CC(=O)Nc2ccccc21,-1.9,1,0.755,1,2.7
CC(C)(C)n1nnnc1C(c1ccncc1)N1CCN(c2ccc(O)cc2)CC1 (stereo unspecified),49.3,0.2,-0.00224,0.5,75.7*
CCC(C(=O)O)n1nnc(-c2ccc(-c3ccc(OC)cc3)cc2)n1 (stereo unspecified),0.0,0.7,-2.01,1,28.1
O=C(OCn1cncn1)c1ccc(Cl)cc1Cl,49.5,0.6,-0.243,0.5,38.0
CC(=O)c1ccc(-n2nncc2C)cc1,-2.8,0.9,-0.0334,1,11.4
Cc1ccc(CNC(=O)CCNC(=O)Cn2ccc3ccccc3c2=O)o1,-0.8,0.9,0.251,1,5.1
CCc1cccc(CC)c1NC(=O)c1cccc(NC(=O)c2ccccc2)c1,10.0,0.3,-0.909,0.9,73.9*
Cc1ccccc1C(=O)NNc1ccc([N+](=O)[O-])cc1,14.8,1,-0.768,0.9,-0.4
COCCNCCOc1ccccc1-c1ccccc1,59.1*,0.9,-1.25,0.4,13.0
Cc1noc(C)c1CSc1nc2sc(C)c(C)c2c(=O)n1C1CCCC1,29.3,0.1,-5.77*,0.7,89.5*
O=C(CN1CCCCC1)Nc1cccc([N+](=O)[O-])c1,-2.6,1,0.388,1,-3.9
CCOc1ccc(S(=O)(=O)n2nc(C)cc2C)c2ccccc12,13.6,0.9,0.316,0.9,8.0
